Rows were chosen to be rich in hits. Some 8.7% of all compounds tested hit in one or more screens of this group.
BAZ2B inh = qHTS Assay for Inhibitors of BAZ2B; Bromodomain adjacent to zinc finger domain protein 2B (Homo sapiens), Q9UIF8; AlphaScreen BAZ2B-H3K14Ac peptide displacement; Potency, µM (doses to about 114 µM), for the others: top-dose activity change, negative = inhibition, usual class: inhibitors; hit rate 4.4% among 360,000; AID 504333, 2011; note: % is set by controls: 0 for no effect and ±100 for the full control effect; nearly all actives have a fitted effect of over 60% in size
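AlphaScreen displacement of biotin-H3(5-23)K14Ac peptide (50 nM final) from BAZ2B (50 nM final) in PBS pH 7.4, 0.01% Tween-20; complex preformed 30 min RT, then compounds (top 110 uM) 30 min RT, beads 20 min dark.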
JMJD2A Tudor inh = qHTS Assay for Inhibitors of JMJD2A-Tudor Domain | AlphaScreen JMJD2A-Tudor / H3K4me3 peptide binding | Lysine-specific demethylase 4A (Homo sapiens), O75164 | hit rate 4.4% among 390,000 | AID 504339, 2011 | Potency, µM (series often up to 114 µM), for inactives: at the highest dose activity change, negative = inhibition, actives largely listed as inhibitors; note: % is set by controls: 0 for no effect and ±100 for the full control effect; nearly all actives have a fitted effect of over 50% in size
ALOX12 inh = Primary qHTS assay for inhibitors of human arachidonate 12S-lipoxygenase (ALOX12): Round 2. Polyunsaturated fatty acid lipoxygenase ALOX12 (Homo sapiens), P18054. purified 12hLO, xylenol orange hydroperoxide absorbance. Potency, µM (highest dose often 108 µM), inactives show top-dose activity change, negative = inhibition, actives largely listed as inhibitors. hit rate 1.1% among 580,000. AID 1671190, 2021; note: % is set by controls: 0 for no effect and ±100 for the full control effect
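Hydroperoxide product was detected by ferrous iron/xylenol orange as the 573 to 405 nm absorbance ratio. Arachidonic acid at 40 uM (final) was turned over for 30 min at room temperature by 150 nM human 12hLO, pH 7.0 Hepes buffer, after 15 min compound preincubation.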
Sfp inh = qHTS Assay for Inhibitors of Bacillus subtilis Sfp phosphopantetheinyl transferase (PPTase). 4'-phosphopantetheinyl transferase ffp (Bacillus subtilis), Q9F4F7. Biochemical Sfp PPTase activity, qHTS. Potency, µM, for the others: largest response in the series, negative = inhibition, actives largely listed as inhibitors. hit rate 3.5% among 310,000. AID 1490, 2009;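 note: the enzyme is Sfp with the accession as filed and its product quenches rhodamine fluorescence; 0% = enzyme reaction without inhibitor and -100% = no enzyme wells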
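With Hepes-Na pH 7.6 buffer containing 10 mM MgCl2, Sfp (15 nM) modified BHQ-2-YbbR (12.5 uM) using rhodamine-CoA (5 uM). Two reads 30 minutes apart at 525/598 nm yielded each well's rate.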
HP1b chromo inh = HTS for Inhibitors of HP1-beta Chromodomain Interactions with Methylated Histone Tails. Chromobox protein homolog 1 (Homo sapiens), P83916. Potency, µM (series often up to 114 µM), without a hit: at the highest dose activity change, negative = inhibition, most hits filed as inhibitors. hit rate 0.56% among 390,000. AID 540317, 2011. AlphaScreen HP1-beta / biotin-H3K9me3 peptide binding; note: nearly all actives have a fitted effect of over 70% in size
Target sequence (P83916 whole entry, looked up): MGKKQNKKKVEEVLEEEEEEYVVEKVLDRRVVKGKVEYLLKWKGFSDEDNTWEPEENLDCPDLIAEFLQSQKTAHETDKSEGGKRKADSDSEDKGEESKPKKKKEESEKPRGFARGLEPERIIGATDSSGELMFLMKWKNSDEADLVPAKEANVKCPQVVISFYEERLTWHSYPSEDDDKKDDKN
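AlphaScreen: HP1-beta (50 nM) preformed 30 min with biotin-H3(1-18)K9me3 peptide (50 nM) in PBS pH 7.4, 0.01% Tween-20. Compound added for 30 min at RT, then streptavidin donor/nickel chelate acceptor beads (10 ug/mL) for 30 min.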
G9a inh = qHTS Assay for Inhibitors of Histone Lysine Methyltransferase G9a | Histone-lysine N-methyltransferase EHMT2 (Homo sapiens), Q96KQ7 | G9a H3K9 monomethylation, AlphaScreen, 2 h | Potency, µM (series often up to 102 µM), for the others: at the highest dose activity, negative = inhibition, usual class: inhibitors | hit rate 8.8% among 350,000 | AID 504332, 2011; note: % is set by controls: 0 for no effect and ±100 for the full control effect; nearly all actives have a fitted effect of over 75% in size
Target sequence (Q96KQ7 913-1193 limits assumed): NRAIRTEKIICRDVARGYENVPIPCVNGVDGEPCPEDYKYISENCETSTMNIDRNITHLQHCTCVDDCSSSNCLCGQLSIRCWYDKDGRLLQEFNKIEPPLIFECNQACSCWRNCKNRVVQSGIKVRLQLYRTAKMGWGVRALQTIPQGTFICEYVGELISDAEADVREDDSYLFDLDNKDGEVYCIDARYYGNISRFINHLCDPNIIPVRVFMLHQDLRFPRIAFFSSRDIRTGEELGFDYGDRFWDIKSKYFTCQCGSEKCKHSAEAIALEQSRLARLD
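Chemiluminescent proximity detection of H3K9 monomethylation, read after 10 min bead incubation in the dark. Reaction: 20 nM G9a, 500 nM biotin-H3K9 peptide, 20 uM SAM cofactor, 2 h, room temperature, following 15 min enzyme-compound preincubation.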
Starred values were filed as active, the others as inactive; ? = inconclusive; . = no result shown; [ ] = another dose, or the depositor's remark. Calls come from the whole dose curve; as a rule, active = well fitted curve in the direction sought with a large enough effect; inconclusive = small, poorly fitted or top-dose-only effect, or another doubt; inactive = no such curve, though single readings can be large; an effect the other way counts as inactive or inconclusive. Potency is the fitted concentration of half-maximal effect.

SMILES	BAZ2B inh	JMJD2A Tudor inh	ALOX12 inh	Sfp inh	HP1b chromo inh	G9a inh
C=CCNC(=O)NC(=O)CSc1nc(-c2ccccc2)c(-c2ccccc2)o1	.	.	0%	.	.	.
Cc1cccc(N=C2NC(=O)/C(=C/C=C/c3ccco3)S2)c1	35µM*	18µM*	45µM*	50µM*	?	14µM*
COc1ccc(C(=O)COC(=O)c2ccc(Cl)nc2)c(OC)c1	79µM*	-14%	?	.	-7%	-31%
Cc1ccc(N=C2NC(=O)CS2)cc1	-2%	-19%[57.1 µM]	-25%	19%	60%	0%[12.7 µM]
O=C(NC[C@H]1O[C@@H](CO)[C@@H](O)[C@H]1N1CCN(c2ccc(F)cc2)CC1)c1ccco1	.	.	-1%	.	.	.
COc1ccc(N2CCN(Cc3nc4c(c(=O)[nH]c(=O)n4C)n3Cc3ccccc3F)CC2)cc1	-24%	-8%	?	.	39%	-11%[59 µM]
CN1CCN(c2ccc(Cl)cc2NC(=O)CN2C(=O)NC(C)(c3ccccc3)C2=O)CC1 (configuration not stated)	-22%	-22%	1%	.	27%	45µM*
O=c1cc(-c2ccccc2)[nH]n1-c1nc2ccccc2[nH]1	28µM*	56µM*	?	5%	20%	-53%
Cc1cc(NC(=S)Nc2cccc3ccccc23)n[nH]1	-25%	-23%	?	-7%	-14%	1.1µM*
CC1CCCCC12NC(=O)N(CC(=O)Nc1ccc(N3CCCCC3)cc1)C2=O (configuration not stated)	-35%	-21%	-19%	.	17%	16µM*
O=S(=O)(Nc1cc(Sc2cccc3cccnc23)c(O)c2ccccc12)c1ccc(F)cc1	?	18µM*	?	10µM*	18µM*	2µM*
COc1cccc(C(=O)N2CCC(Oc3ncccc3C(=O)N3CCCCC3)C2)c1OC (configuration not stated)	.	.	5%	.	.	.
COc1ccc(Cl)cc1NC(=O)c1ncoc1-c1ccco1	.	.	-24%	.	.	.
Cc1ccc(S(=O)(=O)Nc2cc(NC(=O)CN3CCOCC3)ccc2Cl)cc1	79µM*	-19%	0%	-8%	17%	?
Cc1ccc(-n2[nH]c(C)c(C=Nc3ccc(S(=O)(=O)Nc4nc(C)cc(C)n4)cc3)c2=O)c(C)c1	-3%	?	-13%	-14%	2%	10%
O=C(CC(=O)c1ccccn1)c1ccccc1	.	25µM*	-14%	.	36%	.
Cc1c(C(=O)Nc2ccc(C(F)(F)F)cc2)oc2ccccc12	.	.	7%	.	.	.
O=C(NC1CCN(c2cc(-c3cccs3)[nH]n2)C1)c1ccccc1Cl (configuration not stated)	.	.	30%	.	.	.
NCC1Cn2cccc2CN1Cc1ccccc1 (configuration not stated)	.	.	245%	.	.	.
Cc1cccc(NC(=O)CSc2ncnc3nc[nH]c23)c1C	-34%	-30%	-23%	17%	33%	45µM*
CCOc1ccc(N=C2NN=C(c3cc(C)n(CC4CCCO4)c3C)CS2)cc1 (configuration not stated)	71µM*	?	40µM*	56µM*	?	16µM*
Cc1[nH]c2ccccc2c1-c1csc(NC(=O)CN2CCOCC2)n1	79µM*	?	-1%	1%	17%	35µM*

Screens as filed in PubChem.
